# Lamin A splicing – modulators of lamin A splicing | HeLa LMNA splicing GFP/RFP minigene ratio, 48 h | Potency, µM (doses to about 46.1 µM), without a hit: at the highest dose ratio change, negative = inhibition, hits mostly inhibitors | 0.01% of 200,000 active | AID 1487; active means well fitted inhibition curve with a large enough effect in the signal ratio, with a control signal flat, not every such curve was filed as active; inconclusive means small, poorly fitted or top-dose-only effect, or effect the other way, or a change in a side signal; the % refers to the signal ratio; further: potency means the concentration at half of the fitted maximal effect
#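 S3 HeLa stable clones carrying a lamin A-EGFP splicing minigene plus DsRed2 were seeded at 600 cells/well in Opti-MEM with 2% FBS, pin-dosed and incubated 48 h at 37°C. Acumen cytometry (488 nm) gave the GFP/RFP total-intensity ratio.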
# KinaseGlo FLuc – blocks Kinase-Glo luciferase, a counter-screen artifact. Q27757. Kinase-Glo luciferase, ATP luminescence, 8 min. Potency, µM (top dose mostly 38.3 µM), for the others: at the highest dose activity change, negative = inhibition, most hits filed as inhibitors. 0.28% of 200,000 active. AID 1379; active means well fitted inhibition curve with a large enough effect; inconclusive means small, poorly fitted or top-dose-only effect; further: potency means the concentration at half of the fitted maximal effect; nearly all actives have a fitted effect of over 60% in size
#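 Substrate mix (final 50 mM imidazole pH 7.2, 50 mM KCl, 7 mM MgCl2, 10 uM ATP, 0.01% Tween 20, 0.05% BSA) plus pin-tool compound, then Kinase-Glo detection mix; 8 min ambient, luminescence read.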
# ALDH1A1 inh – inhibitors of human aldehyde dehydrogenase 1A1; Potency, µM (doses to about 75.3 µM), inactives show at the top dose activity, negative = inhibition, usual class: inhibitors; Purified ALDH1A1, NADH fluorescence, propionaldehyde substrate; 7.3% of 220,000 active; P00352;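 further: potency means the concentration at half of the fitted maximal effect; plate controls were no enzyme wells and a reference inhibitor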
# Target sequence (P00352 whole entry, looked up): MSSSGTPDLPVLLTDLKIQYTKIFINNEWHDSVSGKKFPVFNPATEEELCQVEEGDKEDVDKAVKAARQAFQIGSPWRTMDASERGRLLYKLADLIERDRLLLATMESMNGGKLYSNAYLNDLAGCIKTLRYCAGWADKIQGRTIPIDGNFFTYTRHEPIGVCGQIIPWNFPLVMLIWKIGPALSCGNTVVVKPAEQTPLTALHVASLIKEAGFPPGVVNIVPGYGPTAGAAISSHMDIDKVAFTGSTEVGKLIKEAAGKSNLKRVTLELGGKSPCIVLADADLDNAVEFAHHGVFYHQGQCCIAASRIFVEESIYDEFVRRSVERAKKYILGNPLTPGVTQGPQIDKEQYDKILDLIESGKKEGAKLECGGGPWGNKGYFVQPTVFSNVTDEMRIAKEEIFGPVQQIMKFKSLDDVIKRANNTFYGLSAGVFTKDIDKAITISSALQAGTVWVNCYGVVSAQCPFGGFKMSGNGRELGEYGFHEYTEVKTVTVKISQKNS
# PNC inhibitor – perinucleolar compartment assembly inhibition | PC3M PTB-GFP, PNC prevalence imaging, 16 h; active compounds read low | activity change (PNC), negative = inhibition, % at 10 µM | 3.1% of 140,000 active | AID 2417;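 active means readout at or below -70, meaning at least 70% loss of cells showing the perinucleolar compartment, a nuclear body marking cancer cells; inconclusive means readout between -30 and a set limit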;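 further: plate controls were DMSO wells for no effect and camptothecin positive control wells for full effect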
#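 Read-out is percentage of cells bearing a perinucleolar compartment, from automated 20x imaging of fixed, Hoechst-stained PC3M PTB-GFP cells. Cells were seeded 4 h, then exposed 16 h to compound (23 nl of library stock) in duplicate plates.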
# HPGD block – blocks human HPGD enzyme activity; P15428; purified HPGD, NADH fluorescence kinetic, PGE2 substrate; Potency, µM, for inactives: at the highest dose activity change, negative = inhibition, actives largely listed as inhibitors; 4.3% of 150,000 active; further: potency means the concentration at half of the fitted maximal effect
#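 20 nM HPGD preincubated 15 min at room temperature with compound in 50 mM Tris-HCl pH 8, 0.01% Tween 20. Started with 1 mM NAD+ and 30 uM prostaglandin E2; NADH fluorescence (360/450 nm) read 5 times over 30-s intervals, last minus first.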
# * marks the source's active call; other numbers are inactive results; ? = inconclusive; . = not tested or not shown; [ ] = remark or other dose. Rows were chosen to be rich in hits. Some 10% of all compounds tested hit in one or more screens of this group. Unless noted, the call rests on the fitted dose curve; in most records, active means well fitted inhibition curve with a large enough effect (not every such curve was filed as active); inconclusive means small, poorly fitted or top-dose-only effect, or another doubt; inactive means no such curve, though single readings can be large or run the other way. Unless noted, on the % scale 0 is the no-effect control and ±100 the full control effect.
SMILES,Lamin A splicing,KinaseGlo FLuc,ALDH1A1 inh,PNC inhibitor,HPGD block
Cn1c(CN2CCCC2)c(C#N)c2ccccc21,2%[46 µM],0%,-9%,.,.
CCCOc1ccc2ccccc2c1/C=N/n1cnnc1,-5%,-1%,5%,-15,-12%
CC1CN(C(=O)/C=C/c2ccc3c(c2)OCO3)CC(C)O1 (stereo not given),2%,-3%,?,28,?
COC(=O)N1CCC2(CC1)CN(c1ccccc1)C2,.,0%,-2%,.,-3%
CCOC(=O)CSC1=NC(=O)/C(=C/c2ccc(OC)cc2)S1,-26%,-1%,?,-91*,13µM*
Cc1ccc(Cn2c(=O)c3c(nc4n3CCN4Cc3ccco3)n(C)c2=O)cc1,?,-1%,?,-100*,-16%
O=C(NC(=S)Nc1ccc(N2CCOCC2)cc1)c1ccc2c(c1)OCCO2,?,-1%,20µM*,-17,?
O=C(O)[C@@H]1CCCN1,?,-8%[7.66 µM],11%[13.5 µM],.,-5%
COc1cccc(-n2c(=O)c3c(C)c(C(=O)N(C)C)sc3n(Cc3ccc(F)cc3Cl)c2=O)c1,18%[46 µM],.,.,.,.
Oc1c(C(c2ccc(Cl)cc2)N2CCCC2)cc(Cl)c2cccnc12 (stereo not given),?,1%,14µM*,.,.
CCN1CCc2c(sc(NC(=O)CN3C(=O)c4ccccc4C3=O)c2C(N)=O)C1,.,2%,9%,.,.
Oc1ccc(C2C(c3ccccc3)=NN=C(c3ccccc3F)N2O)c(O)c1 (stereo not given),?,3%,8.9µM*,48,-3%
Cc1cc(C(=O)Nc2ccc(N3CCOCC3)c(Cl)c2)c(C)o1,-4%[46 µM],.,-2%,.,.
CCc1ccc(NC(=O)C(=O)NCCc2csc(-c3cccc(F)c3)n2)cc1,12%[46 µM],.,.,.,.
CC(C)(CNc1ccc([N+](=O)[O-])cc1C#N)N1CCOCC1,?,5%,2.2µM*,.,.
S=C(Nc1ccccc1)Nc1ccccc1C#Cc1ccccc1,.,-9%,18µM*,.,?
CCOC(=O)c1cnc(SC2CC(=O)N(c3ccc(OC)c(OC)c3)C2=O)nc1N (stereo not given),-1%,1%,?,-4,-13%
C=CC[C@@H]1C=C[C@@H](O/N=C\c2ccc(C(=O)N3[C@H](c4ccc(C)cc4)[C@@H](C)CC[C@H]3C(=O)OC)cc2)[C@@H](CO)O1,.,.,16%[13.5 µM],.,.
CN(C)c1ccc(C(=S)N2CCN(c3ccccc3)CC2)cc1,?,-2%,13µM*,9,-9%
Cc1cc(S(=O)(=O)Nc2ccccc2C(=O)O)ccc1F,.,-2%,?,.,-21%
O=C(NCc1ccco1)C1CCCN(S(=O)(=O)c2cccc3cccnc23)C1 (stereo not given),6%,-3%,25µM*,30,-9%
O=C(Nc1ccccc1)O/N=C/c1ccccc1Cl,6%,-16%,?,30,40µM*
O=C(c1ccco1)N1N=C(c2cccs2)CC1c1ccc(F)cc1 (stereo not given),7%,-2%,20µM*,?,-23%
CCOC(=O)c1cc(-c2ccccc2)sc1NC(=O)c1ccc(OC)cc1,13%,1%,?,54,3.5µM*
O=C(NCc1cccnc1)c1ccc(Cl)cc1[N+](=O)[O-],-5%,0%,5%,?,-3%
SMILES,Lamin A splicing,KinaseGlo FLuc,ALDH1A1 inh,PNC inhibitor,HPGD block
CCOc1ccccc1C(C(=O)NC1CCCC1)N(Cc1ccco1)C(=O)CNC(=O)c1ccco1 (stereo not given),-15%,0%,1.8µM*,-8,-6%
CCOC(=O)C1CCN(c2ccc([N+](=O)[O-])cc2)CC1,1%[46 µM],-3%,-11%,.,.
COC(=O)[C@H]1O[C@@H](c2cc(OC)c(C)c(OC)c2OCc2ccccc2)[C@H](C)[C@@H]2O[C@]12C,.,-3%,-1%,.,-9%
CC1=CC(C)C(C(=O)O)C(C(=O)O)C1 (stereo not given),?,4%,?,-81*,-9%
CCn1c(C)nc2cc(C(=O)n3cc(C(=O)c4cc(F)ccc4O)cn3)ccc21,5%,-5%,1.4µM*,23,?
Cc1c(/C=N\NC(=O)C2COc3ccccc3O2)c2ccccc2n1C (stereo not given),?,2%,?,-111*,-24%
O=C(Nc1ccncc1)C1COc2ccccc2O1 (stereo not given),-17%,0%,-8%,?,-25%
CCOc1ccc(OCC)c(NC(=O)C2CCN(c3nnc(-n4cccc4)s3)CC2)c1,0%[46 µM],.,.,.,.
